According to PubChem BioAssay (EPA / NIEHS):
Inconclusive results are not listed. Activity calls are given as the source filed them. The calls were made as follows, unless noted: active = hit-call score of the fitted dose curve at least 0.9, where 1 is the maximum; inactive = score below 0.9.

How the values were obtained:
[1] = BSK_3C_VCAM1: BioMAP Diversity Plus: 3C Assay for Vascular cell adhesion molecule 1 (VCAM1) Biomarker Activity (AID 2282999); details: BioMAP 3C HUVEC, VCAM1 ELISA, cytokine-stimulated; actives raise or lower the signal
Outline: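 Human umbilical vein endothelial cells were dosed with compound for 24 h, after which cell-surface VCAM-1 was quantified by ELISA. Bidirectional curve fitting used DMSO as negative control and activity baseline.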

[2] = BSK_4H_Eotaxin3: BioMAP Diversity Plus: 4H Assay for Eotaxin 3 Biomarker Activity (AID 2283000); details: primary human endothelial cells (HUVEC); actives raise or lower the signal;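 also: CCL26 protein level quantified by ELISA in parallel with SRB cytotoxicity check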
Outline: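 Endothelial primary cells (human umbilical vein) exposed to compound for 24 h. ELISA detection of Eotaxin-3.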

[3] = read-out: Intercellular Adhesion Molecule 1 (ICAM1), ICAM1 (gene 3383); test: BSK_3C_ICAM1: BioMAP Diversity Plus: 3C Assay for Intercellular Adhesion Molecule 1 (ICAM1) Biomarker Activity (AID 2283003); details: primary human endothelial cells (HUVEC); actives raise or lower the signal
Outline: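 Primary human umbilical vein endothelial cells in the BioMAP 3C system were exposed to chemicals for 24 h, then ICAM-1 was quantified by ELISA. Activity was fitted bidirectionally against the DMSO negative control baseline.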

[4] = target: human Retinoic Acid Receptor beta (RARb), RARB (gene 5915) (UniProt P10826); test: ATG_RARb_TRANS: Attagene TRANS-FACTORIAL HepG2 Assay for human Retinoic Acid Receptor beta (AID 2283004; active = hit-call score of the fitted dose curve at least 0.9, where 1 is the maximum)
Outline: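 HepG2, transient MRTU transfection, NR–Gal4 chimera, 24 h treatment; RT-PCR plus CE fluorescence detection of reporter mRNA; gain of signal vs DMSO.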

[5] = target: Retinoic acid receptor alpha (Homo sapiens) (UniProt P10276); test: ATG_RARa_TRANS: Attagene TRANS-FACTORIAL HepG2 Assay for human Retinoic Acid Receptor alpha (RARa) (AID 2283005; active = hit-call score of the fitted dose curve at least 0.9, where 1 is the maximum;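 as to AC50: potency for increased reporter signal meaning RARa activation over DMSO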)
Outline: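 HepG2 cells transiently transfected with multiple reporter units expressing chimeric RARα-GAL4 fusion, with GAL4-UAS-driven reporters. After 24 h compound exposure, reporter mRNA induction quantified by RT-PCR and capillary electrophoresis with fluorescent labeling; gain-of-signal fitted relative to DMSO control.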

[6] = BSK_3C_Proliferation: Cell Proliferation Assessment in the BioMAP Diversity Plus: 3C Assay (AID 2283006); details: primary human endothelial cells (HUVEC);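 as to AC50: potency may reflect either rise or fall in cell number versus DMSO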
Outline: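 Human umbilical vein endothelial cells were grown sub-confluent and exposed to chemical for 48 h, then fixed with 10% TCA and stained with 0.1% sulforhodamine B; absorbance at 560 nm gave relative cell number, fitted bidirectionally against DMSO baseline.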

[7] = target: Peroxisome proliferator-activated receptor gamma (Homo sapiens) (UniProt P37231); test: ATG_PPARg_TRANS: Attagene TRANS-FACTORIAL HepG2 Assay for human Peroxisome Proliferator-activated Receptor-gamma (PPARg) (AID 2283007; active = hit-call score of the fitted dose curve at least 0.9, where 1 is the maximum)
Outline: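 Endpoint reflects upward reporter mRNA change versus DMSO controls. Setup: transiently transfected HepG2, GAL4-UAS reporters driven by chimeric NR-Gal4, 24 h incubation, RT-PCR with capillary electrophoresis read-out.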

[8] = target: Nuclear receptor subfamily 1 group I member 2 (Homo sapiens) (UniProt O75469); test: ATG_PXR_TRANS: Attagene TRANS-FACTORIAL HepG2 Assay for human Pregnane X Receptor (PXR) (AID 2283008; active = hit-call score of the fitted dose curve at least 0.9, where 1 is the maximum)
Outline: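 HepG2 cells transiently transfected with multiple reporter units, here a PXR-GAL4 chimera driving a GAL4-UAS reporter; 24 h compound exposure. Reporter mRNA measured by RT-PCR, FAM labelling and capillary electrophoresis; gain of signal fitted against DMSO baseline.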

[9] = target: human Retinoic Acid Receptor gamma (RARg), RARG (gene 5916) (UniProt P13631); test: ATG_RARg_TRANS: Attagene TRANS-FACTORIAL HepG2 Assay for human Retinoic Acid Receptor gamma (RARg) (AID 2283009; active = hit-call score of the fitted dose curve at least 0.9, where 1 is the maximum)
Outline: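 HepG2 cells transiently transfected with multiplexed reporter units expressing chimeric RARg-GAL4 and GAL4-UAS-driven reporters; 24 h compound exposure. Reporter mRNA quantified by RT-PCR with fluorescent labelling and capillary electrophoresis; gain-of-signal fitted relative to DMSO baseline.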

[10] = target: human RAR-related Orphan Receptor gamma (RORg), RORC (gene 6097) (UniProt P51449); test: ATG_RORg_TRANS: Attagene TRANS-FACTORIAL HepG2 Assay for human RAR-related Orphan Receptor gamma (RORg) (AID 2283011; active = hit-call score of the fitted dose curve at least 0.9, where 1 is the maximum)
Outline: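 Activity is scored as increase in GAL4-UAS reporter mRNA over DMSO, detected by fluorescent RT-PCR and capillary electrophoresis in HepG2 cells transiently expressing a RORg-Gal4 chimera, 24 h after dosing.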

[11] = target: Retinoic acid receptor RXR-alpha (Homo sapiens) (UniProt P19793); test: ATG_RXRa_TRANS: Attagene TRANS-FACTORIAL HepG2 Assay for human Retinoid X Receptor alpha (RXRa) (AID 2283012; active = hit-call score of the fitted dose curve at least 0.9, where 1 is the maximum)
Outline: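 HepG2 cells transiently transfected with multiplexed GAL4-UAS reporter units and chimeric NR-GAL4 fusions, dosed 24 h. Reporter mRNA measured by RT-PCR, FAM labelling, HpaI digestion and capillary electrophoresis; gain-of-signal fitted relative to DMSO baseline.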

[12] = target: human Retinoid X Receptor beta (RXRb), RXRB (gene 6257) (UniProt P28702); test: ATG_RXRb_TRANS: Attagene TRANS-FACTORIAL HepG2 Assay for human Retinoid X Receptor beta (RXRb) (AID 2283013; active = hit-call score of the fitted dose curve at least 0.9, where 1 is the maximum)
Outline: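 HepG2 cells transiently transfected with multiplexed reporter units driven by GAL4-UAS and exogenous chimeric NR-Gal4 proteins; treated 24 h. Reporter mRNA measured by RT-PCR, 6-FAM labelling and capillary electrophoresis; gain-of-signal fitted versus DMSO baseline.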

[13] = target: human Thyroid Receptor alpha (THRa1), THRA (gene 7067) (UniProt P10827); test: ATG_THRa1_TRANS: Attagene TRANS-FACTORIAL HepG2 Assay for human Thyroid Receptor alpha (THRa1) (AID 2283014; active = hit-call score of the fitted dose curve at least 0.9, where 1 is the maximum)
Outline: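 First, HepG2 cells receive multiple GAL4-UAS reporter units and the chimeric receptor. They are then dosed for 24 h, after which RNA is reverse-transcribed, amplified, labelled, HpaI-cut and sized by capillary electrophoresis; gain relative to DMSO is scored.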

[14] = read-out: E-selectin (Homo sapiens) (UniProt P16581); test: BSK_3C_Eselectin: BioMAP Diversity Plus: 3C Assay for Eselectin Biomarker Activity (AID 2283015); details: primary human endothelial cells (HUVEC); actives raise or lower the signal
Outline: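 Human vascular endothelium from umbilical vein is exposed to test chemicals for 24 h. E-selectin levels are read by ELISA and compared with DMSO controls.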

[15] = read-out: Interleukin-1 alpha (IL1a), IL1A (gene 3552); test: BSK_BE3C_IL1a: BioMAP Diversity Plus: BE3C Assay for Interleukin-1 alpha (IL1a) Biomarker Activity (AID 2283016); details: primary human bronchial epithelial cells; actives raise or lower the signal
Outline: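 Human primary bronchial epithelial cells (BE3C system) were dosed with compound and IL-1a measured by ELISA 24 h later. Activity was fitted bidirectionally against DMSO baseline; cytotoxicity was tracked in parallel cultures by SRB total-protein staining.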

[16] = read-out: Monocyte Chemoattractant Protein-1 (MCP1), CCL2 (gene 6347); test: BSK_3C_MCP1: BioMAP Diversity Plus: 3C Assay for Monocyte Chemoattractant Protein-1 (MCP1) Biomarker Activity (AID 2283017); details: primary human endothelial cells (HUVEC); actives raise or lower the signal
Outline: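 Endothelial cells from human umbilical vein are dosed with chemical, cultured 24 h, then assayed for MCP-1 by ELISA; both increases and decreases are modelled against DMSO controls.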

[17] = read-out: Monocyte Chemoattractant Protein-1 (MCP1), CCL2 (gene 6347); test: BSK_4H_MCP1: BioMAP Diversity Plus: 4H Assay for Monocyte Chemoattractant Protein-1 (MCP1) Biomarker Activity (AID 2283018); details: primary human endothelial cells (HUVEC); actives raise or lower the signal
Outline: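 Human umbilical vein endothelial cells (4H system) dosed with chemical; MCP-1 measured by ELISA 24 h after dosing. Bidirectional curve fitting against DMSO negative control as baseline; parallel SRB total-protein staining tracks overt cytotoxicity.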

[18] = target: human RAR-related Orphan Receptor beta (RORb), RORB (gene 6096) (UniProt Q92753); test: ATG_RORb_TRANS: Attagene TRANS-FACTORIAL HepG2 Assay for human RAR-related Orphan Receptor beta (RORb) (AID 2283010; active = hit-call score of the fitted dose curve at least 0.9, where 1 is the maximum)
Outline: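 HepG2 cells were transiently transfected with multiplexed GAL4-UAS reporter units expressing chimeric nuclear receptor–GAL4 proteins, then dosed for 24 h. Reporter mRNA was quantified by RT-PCR with fluorescent labelling and capillary electrophoresis; gain of signal was fitted relative to DMSO.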

[19] = target: human Peroxisome Proliferator-activated Receptor delta (PPARd), PPARD (gene 5467) (UniProt Q03181); test: ATG_PPARd_TRANS: Attagene TRANS-FACTORIAL HepG2 Assay for human Peroxisome Proliferator-activated Receptor delta (PPARd) (AID 2283002; active = hit-call score of the fitted dose curve at least 0.9, where 1 is the maximum)
Outline: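 HepG2 cells transiently transfected with multiplexed GAL4-UAS reporter units and exogenous chimeric NR-Gal4 proteins; 24 h compound exposure. Reporter mRNA measured by RT-PCR, 6-FAM labelling, HpaI digestion and capillary electrophoresis; gain of signal versus DMSO.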

Measured: AC50

Retinoic acid receptor alpha (Homo sapiens), sequence (P10276 whole entry, looked up, the tested form may be a part): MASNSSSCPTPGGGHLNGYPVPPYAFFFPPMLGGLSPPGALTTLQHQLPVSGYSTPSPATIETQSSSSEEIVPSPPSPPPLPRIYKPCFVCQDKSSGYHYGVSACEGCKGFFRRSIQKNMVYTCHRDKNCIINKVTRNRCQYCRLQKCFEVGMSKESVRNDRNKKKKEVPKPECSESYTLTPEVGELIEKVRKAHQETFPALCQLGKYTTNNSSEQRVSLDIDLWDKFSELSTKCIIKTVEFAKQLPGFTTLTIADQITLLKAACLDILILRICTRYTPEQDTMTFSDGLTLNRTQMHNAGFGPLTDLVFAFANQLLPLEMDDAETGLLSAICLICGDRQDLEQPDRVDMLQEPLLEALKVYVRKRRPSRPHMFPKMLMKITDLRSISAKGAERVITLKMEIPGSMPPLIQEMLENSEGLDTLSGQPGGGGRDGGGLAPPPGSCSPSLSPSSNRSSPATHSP
human Thyroid Receptor alpha (THRa1), THRA (gene 7067), sequence (P10827 whole entry, looked up, the tested form may be a part): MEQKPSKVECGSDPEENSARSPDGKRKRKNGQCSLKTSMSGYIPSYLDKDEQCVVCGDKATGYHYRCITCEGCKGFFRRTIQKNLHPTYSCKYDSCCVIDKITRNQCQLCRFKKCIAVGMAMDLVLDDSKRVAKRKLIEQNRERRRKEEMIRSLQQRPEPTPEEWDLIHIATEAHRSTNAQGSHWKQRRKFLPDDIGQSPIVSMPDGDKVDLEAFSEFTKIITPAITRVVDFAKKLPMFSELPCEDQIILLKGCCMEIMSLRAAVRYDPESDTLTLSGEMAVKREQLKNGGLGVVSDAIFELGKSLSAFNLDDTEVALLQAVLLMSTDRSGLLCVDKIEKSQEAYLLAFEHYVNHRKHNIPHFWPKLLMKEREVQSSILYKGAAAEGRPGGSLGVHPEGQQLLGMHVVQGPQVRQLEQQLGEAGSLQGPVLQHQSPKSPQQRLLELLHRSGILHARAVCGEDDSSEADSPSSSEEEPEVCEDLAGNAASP
Retinoic acid receptor RXR-alpha (Homo sapiens), sequence (P19793 whole entry, looked up, the tested form may be a part): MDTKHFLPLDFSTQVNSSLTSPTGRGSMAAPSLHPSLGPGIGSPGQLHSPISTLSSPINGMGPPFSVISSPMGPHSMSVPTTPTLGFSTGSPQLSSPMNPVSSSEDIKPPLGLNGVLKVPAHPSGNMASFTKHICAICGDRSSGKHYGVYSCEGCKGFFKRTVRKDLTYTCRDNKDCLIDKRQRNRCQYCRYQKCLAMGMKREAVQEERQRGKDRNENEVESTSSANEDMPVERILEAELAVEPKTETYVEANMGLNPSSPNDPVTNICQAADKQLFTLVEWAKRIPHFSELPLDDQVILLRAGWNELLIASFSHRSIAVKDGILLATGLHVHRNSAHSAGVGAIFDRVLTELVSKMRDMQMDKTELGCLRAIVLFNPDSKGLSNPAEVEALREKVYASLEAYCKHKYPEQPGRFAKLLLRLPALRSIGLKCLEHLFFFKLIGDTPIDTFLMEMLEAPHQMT
E-selectin (Homo sapiens), sequence (P16581 whole entry, looked up): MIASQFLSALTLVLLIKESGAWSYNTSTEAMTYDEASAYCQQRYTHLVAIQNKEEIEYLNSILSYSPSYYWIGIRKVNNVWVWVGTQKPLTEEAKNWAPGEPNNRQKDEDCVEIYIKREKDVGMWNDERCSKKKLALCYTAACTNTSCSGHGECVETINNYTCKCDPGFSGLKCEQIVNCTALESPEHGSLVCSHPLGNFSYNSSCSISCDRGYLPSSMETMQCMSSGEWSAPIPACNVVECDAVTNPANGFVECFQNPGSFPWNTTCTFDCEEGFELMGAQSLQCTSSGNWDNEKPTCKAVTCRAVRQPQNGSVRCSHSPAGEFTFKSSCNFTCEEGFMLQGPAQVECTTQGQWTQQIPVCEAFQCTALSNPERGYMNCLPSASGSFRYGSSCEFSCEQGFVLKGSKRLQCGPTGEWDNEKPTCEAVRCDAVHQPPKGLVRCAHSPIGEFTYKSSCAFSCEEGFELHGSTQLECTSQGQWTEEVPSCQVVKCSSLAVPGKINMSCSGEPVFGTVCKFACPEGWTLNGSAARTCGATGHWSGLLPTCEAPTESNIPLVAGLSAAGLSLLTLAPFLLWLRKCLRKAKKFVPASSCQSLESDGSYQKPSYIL
human Retinoic Acid Receptor gamma (RARg), RARG (gene 5916), sequence (P13631 whole entry, looked up, the tested form may be a part): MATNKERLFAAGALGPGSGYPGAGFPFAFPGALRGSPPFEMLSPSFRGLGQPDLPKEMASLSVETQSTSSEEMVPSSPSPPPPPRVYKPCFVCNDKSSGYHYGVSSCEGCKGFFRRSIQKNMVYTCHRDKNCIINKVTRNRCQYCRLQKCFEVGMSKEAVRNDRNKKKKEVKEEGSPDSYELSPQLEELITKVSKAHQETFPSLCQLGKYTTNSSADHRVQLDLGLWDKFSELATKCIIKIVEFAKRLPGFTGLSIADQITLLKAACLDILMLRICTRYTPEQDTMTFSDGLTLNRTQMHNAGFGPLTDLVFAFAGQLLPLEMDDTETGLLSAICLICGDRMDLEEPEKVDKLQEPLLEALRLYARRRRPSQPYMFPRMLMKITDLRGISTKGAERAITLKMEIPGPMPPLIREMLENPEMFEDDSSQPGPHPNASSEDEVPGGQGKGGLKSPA
Nuclear receptor subfamily 1 group I member 2 (Homo sapiens), sequence (O75469 whole entry, looked up, the tested form may be a part): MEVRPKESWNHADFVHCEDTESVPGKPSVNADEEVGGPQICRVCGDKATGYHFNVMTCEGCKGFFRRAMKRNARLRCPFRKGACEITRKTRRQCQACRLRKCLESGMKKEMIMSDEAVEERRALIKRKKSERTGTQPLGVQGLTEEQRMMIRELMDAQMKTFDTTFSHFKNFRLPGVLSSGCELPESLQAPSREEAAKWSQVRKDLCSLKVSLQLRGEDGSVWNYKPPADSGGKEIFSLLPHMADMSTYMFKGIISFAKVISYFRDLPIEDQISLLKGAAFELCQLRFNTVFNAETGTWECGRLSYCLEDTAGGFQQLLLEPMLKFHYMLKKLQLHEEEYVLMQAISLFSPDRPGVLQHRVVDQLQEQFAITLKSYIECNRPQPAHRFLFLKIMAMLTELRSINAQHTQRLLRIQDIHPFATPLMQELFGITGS
Peroxisome proliferator-activated receptor gamma (Homo sapiens), sequence (P37231 whole entry, looked up, the tested form may be a part): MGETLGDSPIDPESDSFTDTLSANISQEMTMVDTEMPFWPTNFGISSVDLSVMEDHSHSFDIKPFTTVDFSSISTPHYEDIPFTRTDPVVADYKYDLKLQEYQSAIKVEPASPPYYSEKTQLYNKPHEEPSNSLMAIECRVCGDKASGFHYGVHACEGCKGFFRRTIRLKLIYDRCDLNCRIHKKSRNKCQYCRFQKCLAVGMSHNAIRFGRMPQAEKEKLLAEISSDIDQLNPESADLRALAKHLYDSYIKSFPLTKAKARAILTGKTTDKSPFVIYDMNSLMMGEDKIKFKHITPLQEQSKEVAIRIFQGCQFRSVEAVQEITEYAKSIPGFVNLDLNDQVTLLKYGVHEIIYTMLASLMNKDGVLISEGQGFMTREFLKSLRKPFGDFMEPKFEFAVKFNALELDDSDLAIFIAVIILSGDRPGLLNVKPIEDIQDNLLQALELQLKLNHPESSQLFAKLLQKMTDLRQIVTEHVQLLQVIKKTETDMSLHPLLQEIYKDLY
human Retinoic Acid Receptor beta (RARb), RARB (gene 5915), sequence (P10826 whole entry, looked up, the tested form may be a part): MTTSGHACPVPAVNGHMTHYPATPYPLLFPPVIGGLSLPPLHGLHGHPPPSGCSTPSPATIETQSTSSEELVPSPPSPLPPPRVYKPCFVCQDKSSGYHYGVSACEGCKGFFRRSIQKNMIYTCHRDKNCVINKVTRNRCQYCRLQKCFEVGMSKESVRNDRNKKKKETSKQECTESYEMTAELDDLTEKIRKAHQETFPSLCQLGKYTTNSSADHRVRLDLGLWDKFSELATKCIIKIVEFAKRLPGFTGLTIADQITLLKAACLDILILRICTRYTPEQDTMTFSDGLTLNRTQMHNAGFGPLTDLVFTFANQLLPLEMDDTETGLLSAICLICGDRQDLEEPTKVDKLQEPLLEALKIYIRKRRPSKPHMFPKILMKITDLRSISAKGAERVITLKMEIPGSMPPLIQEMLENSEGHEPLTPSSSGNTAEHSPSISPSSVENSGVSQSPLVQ
human RAR-related Orphan Receptor gamma (RORg), RORC (gene 6097), sequence (P51449 whole entry, looked up, the tested form may be a part): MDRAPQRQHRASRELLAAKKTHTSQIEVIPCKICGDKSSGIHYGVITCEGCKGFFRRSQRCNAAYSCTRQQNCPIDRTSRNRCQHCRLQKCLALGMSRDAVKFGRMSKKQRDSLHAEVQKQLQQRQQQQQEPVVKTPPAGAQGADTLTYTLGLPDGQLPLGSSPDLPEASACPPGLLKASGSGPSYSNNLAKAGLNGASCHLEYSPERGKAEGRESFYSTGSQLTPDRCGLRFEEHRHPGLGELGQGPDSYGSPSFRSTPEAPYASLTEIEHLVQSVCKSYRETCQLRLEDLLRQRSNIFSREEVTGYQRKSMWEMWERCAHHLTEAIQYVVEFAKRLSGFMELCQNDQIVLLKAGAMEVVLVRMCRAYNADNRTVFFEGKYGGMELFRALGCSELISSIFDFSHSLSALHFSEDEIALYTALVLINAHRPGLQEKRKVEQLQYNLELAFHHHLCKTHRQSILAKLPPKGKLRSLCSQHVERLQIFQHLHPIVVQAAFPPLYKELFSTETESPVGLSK
human Retinoid X Receptor beta (RXRb), RXRB (gene 6257), sequence (P28702 whole entry, looked up, the tested form may be a part): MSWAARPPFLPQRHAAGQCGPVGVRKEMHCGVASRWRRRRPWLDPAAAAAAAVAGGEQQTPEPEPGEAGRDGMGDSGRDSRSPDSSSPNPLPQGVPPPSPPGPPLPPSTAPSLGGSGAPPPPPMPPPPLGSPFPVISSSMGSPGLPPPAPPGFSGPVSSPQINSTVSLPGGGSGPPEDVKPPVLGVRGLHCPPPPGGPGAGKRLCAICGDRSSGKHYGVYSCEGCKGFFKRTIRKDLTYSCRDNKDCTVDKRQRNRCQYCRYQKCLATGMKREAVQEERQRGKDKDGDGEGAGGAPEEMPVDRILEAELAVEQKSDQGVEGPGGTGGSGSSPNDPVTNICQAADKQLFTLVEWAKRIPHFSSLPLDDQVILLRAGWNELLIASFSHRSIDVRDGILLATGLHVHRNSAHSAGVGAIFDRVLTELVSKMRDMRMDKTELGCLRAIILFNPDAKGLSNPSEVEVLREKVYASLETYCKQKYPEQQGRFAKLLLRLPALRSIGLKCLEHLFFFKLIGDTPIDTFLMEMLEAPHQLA

O=C(O)c1cc(Oc2ccc(C(F)(F)F)cc2Cl)ccc1[N+](=O)[O-]
active: [5] 2.9 µM | [7] 37.1 µM
inactive: [1] | [2] | [3] | [4] | [6] | [8] | [9] | [10] | [11] | [12] | [13] | [14] | [15] | [16] | [17]

CCCSP(=O)(OCC)Oc1ccc(Br)cc1Cl (configuration not stated)
inactive: [1] | [2] | [3] | [4] | [5] | [7] | [8] | [9] | [18] | [10] | [14] | [15] | [16]
active: [6] 27.4 µM | [17] 28.9 µM

COc1ccc(C(=CC(=O)N2CCOCC2)c2ccc(Cl)cc2)cc1OC
active: [14] 10.2 µM | [16] 6.59 µM
inactive: [1] | [2] | [19] | [3] | [6] | [7] | [8] | [11] | [13] | [15] | [17]

CCc1cnc(C2=NC(C)(C(C)C)C(=O)N2)c(C(=O)O)c1 (configuration not stated)
inactive: [1] | [2] | [3] | [4] | [6] | [7] | [10] | [14] | [15] | [16] | [17]

C[Si](Cn1cncn1)(c1ccc(F)cc1)c1ccc(F)cc1
active: [7] 48.5 µM
inactive: [1] | [2] | [19] | [3] | [6] | [8] | [11] | [12] | [14] | [15] | [16] | [17]

Cc1ccn2nc(S(=O)(=O)Nc3c(F)cccc3F)nc2n1
inactive: [1] | [2] | [3] | [6] | [7] | [8] | [9] | [18] | [10] | [11] | [14] | [15] | [16] | [17]

CC1=NNC(=O)N(/N=C/c2cccnc2)C1
inactive: [1] | [2] | [3] | [5] | [6] | [7] | [8] | [9] | [11] | [13] | [14] | [15] | [16] | [17]
